Reference: PubChem BioAssay AID504894 (National Center for Advancing Translational Sciences (NCATS), 2011)
Hit rate of the full screen: of about 330,000 compounds, fewer than 10 were called active. The call rests on the fitted dose curve; in most records, active means well fitted activation curve with a large enough effect; inconclusive means small, poorly fitted or top-dose-only effect, or another doubt; inactive means no such curve, though single readings can be large or run the other way. The list is a sample of the results. Square brackets hold non-standard residues; d marks the D form. Peptide text beside a SMILES is read from it. ξ: configuration not given here. Ac5c = NC1(C(=O)O)CCCC1; ξS = NC(CO)C(=O)O

Experiment: Activators of T cell receptors: qHTS campaign
Details: primary human leukocytes, anti-CD3, IL-2 HTRF, 48 h; series mostly up to 9.22 µM
Description: Normally activation of naive T cells requires two signals. 1. A signal through the T cell receptor (TCR) which provides antigen specificity to the response. 2. Signals through co-stimulatory molecules, which are necessary for proliferation, survival and cytokine production. In the absence of co-stimulatory signals T cells are not effectively activated, and may even be rendered anergic or unresponsive to subsequent signaling. This lack of costimulation has been shown in multiple model systems to be a major factor in the limited strength and effectiveness of anti-tumor T cell responses. The goal of this project is to identify small molecule compounds that will stimulate T cell activation in the presence of TCR signaling but in the absence of co-stimulatory signals, thereby allowing activation of naive T cells in the absence of co-stimulation. Identification of such compounds would have clear experimental and clinical applications in instances where desirable antigen-specific immune responses are not generated due to a lack of co-stimulation, for example in the generation of anti-tumor responses. In collaboration between the National Cancer Institute and NIH Chemical Genomics Center, a high-throughput amenable screen was developed to discover small molecules that co-stimulate and activate human T cell receptors. The screen will be carried out using a novel homogeneous time resolved fluorescence energy transfer (HTRF) assay to measure production of the cytokine IL-2 by activated T cells and will be tested against the NIH Molecular Libraries Small Molecule Repository (MLSMR). NIH Chemical Genomics Center [NCGC] NIH Molecular Libraries Probe Centers Network [MLPCN] MLPCN Grant: MH090820-01 Assay Submitter (PI): Richard Hodes, National Cancer Institute, NIH
Primary human leukocytes are incubated with a-CD3 beads and compounds for 48 hr. The amount of secreted IL-2 is then assayed with a HTRF IL-2 kit. The presence of IL-2 cytokine captures the detection reagents and brings the a-IL-2-K and a-IL-2-d2 into close proximity. Upon excitation with 320nm light, the europium cryptate is capable of transferring energy to acceptor molecules within close proximity, resulting in acceptor molecule emission at 665nm.

outcome, inactive:
COc1ccc(S(=O)(=O)N2C[C@H]3CON(C)[C@H]3C[C@H]2c2cccc(Br)c2)cc1
CC(C)c1cc(N=O)cc(C(C)C)c1O
COC(=O)CC(CC(=O)OC)n1cccc1
CCOc1ccc(/C=C(/C#N)c2nnc(N3CCOCC3)n2-c2ccccc2)cc1OC
O=C(Cc1ccc(NC(=O)C2CCCN(C(=O)C3CCCCC3)C2)cc1)Nc1cccc(C(=O)N2CCCCC2)c1 (stereo not drawn)
Cc1[nH]c(N)nc(=S)c1CCCNc1ccccc1
CC(=NNC(=O)c1ccncc1)c1ccc(Cl)c(Cl)c1
O=C(CCCCCCCC(=O)N1CCCCC1)N1CCCCC1
NC(=O)C1(N2CCCC2)CCN(Cc2ccccc2)CC1
CCOc1cc(C(=O)N(Cc2ccccc2)c2ccc(C)cc2)ccc1OCC(=O)N1CCOCC1
CN(C(=O)c1ccc(NC(=O)Cc2cccc(NC(=O)C3CCN(C(=O)c4ccccc4)CC3)c2)cc1)C1CC1
COCC(=O)N(C)[C@H]1C[C@H]2c3cc(Oc4ccccc4C)ccc3CCN2C(=O)[C@H]1[C@H](C)O
CCN(CC)S(=O)(=O)c1cccc(NC(=O)c2ccc(S(=O)(=O)N3CCCC3)cc2)c1
CCOC(=O)CCC(NC(=O)c1ccc(CNc2nc3cc(C(F)(F)F)ccc3nc2C(=O)OCC)cc1)C(=O)OCC (stereo not drawn)
N#CC1(Nc2ccc(-c3ccc(Cl)cc3)cc2)CCCC1
O=C(O)C(c1cccs1)C1(O)CCCCC1 (stereo not drawn)
COc1ccccc1NC(=O)N(O)C1(C#N)CCCCC1
CC(C)Cc1nnc(N)s1
Cn1c(N)cc(=O)n(C)c1=S
CN1C(c2ccc(F)cc2)=CS/C1=C(/C#N)c1nnc2n1-c1ccccc1SC2
COc1ccc2c(c1)c(=Cc1ccc(N(C)C)cc1)c1cc(-c3ccccc3)[n+](C)n12
O=C(Nc1cccc(Br)c1)C1CC(=O)N(C2CCCC2)C1 (stereo not drawn)
Cc1cc(OCCCC(=O)Nc2cc(S(=O)(=O)N3CCOCC3)ccc2N2CCOCC2)ccc1Cl
Cc1cc(NC(=O)C(C)SCC(=O)Nc2cccc(S(=O)(=O)N3CCCCCC3)c2)no1 (stereo not drawn)
Oc1ccc(-c2nc3ccccc3nc2-c2ccc(O)cc2O)c(O)c1
CSCCC(NS(=O)(=O)c1ccc(C)cc1)C(=O)N(C)CC(=O)Nc1ccccc1Br (stereo not drawn)
CCCCN1CC(COc2ccccc2)Oc2cccc(F)c2S1(=O)=O (stereo not drawn)
CC(C)=CCc1ccc(O)c(=O)cc1C(C)C
CC1(C)C(=O)CCC2(C)C1=CCC1C2C(=O)CC2(C)C1CCC2(O)C(=O)CO (stereo not drawn)
COC1=CC(=O)OC(C)(c2ccccc2)C1 (stereo not drawn)
O=C(NCC1CCCCC1)NCC1CCCCC1
Cc1ccc(NC(=O)C(C)OC(=O)C2CC3CCCC(C2)C3=O)cc1S(=O)(=O)N1CCOCC1 (stereo not drawn)
COc1ccc(CNC(=O)COC(=O)C2=Cc3ccccc3OC2)cc1
COC1C(CO)OC(n2cnc3c(=S)nc(N)[nH]c32)C1O (stereo not drawn)
O=C(c1cccc(S(=O)(=O)N2CCCCCC2)c1)N1CCN(Cc2ccccc2)CC1
O=C1NC(c2ccccc2)Cc2ccncc21 (stereo not drawn)
CN1CCOC1c1ccc(C2OCCN2C)cc1 (stereo not drawn)
CC1CCCN(C(=O)Cn2c(=O)oc3cc(S(=O)(=O)N4CCCCC4C)ccc32)C1 (stereo not drawn)
O=C(Cc1ccc(NC(=O)C2CCCN(C(=O)CCc3ccccc3)C2)cc1)Nc1ccc(C(=O)N2CCOCC2)cc1 (stereo not drawn)
CCOc1ccc(S(=O)(=O)N2CCN(C(=O)c3oc4ccccc4c3C)CC2)cc1
CN(C(=O)c1cccc(NC(=O)Cc2ccc(NC(=O)C3CCN(C(=O)C4CCCCC4)CC3)cc2)c1)C1CCC1
COc1cc2c(cc1OC)C1C(=O)c3cc(OS(C)(=O)=O)c(OC)cc3C1N(C)C2=O (stereo not drawn)
Nc1cc(=O)n(Cc2ccccc2)c(=O)n1Cc1ccccc1
c1ccc(CNc2ncnc3[nH]ncc23)cc1
C[n+]1cccc(C(=O)O)c1
O=S(=O)(Cc1ccc(Cl)cc1Cl)c1ccc(Cl)cc1
CCOC(=O)[C@H]1[C@H]2COc3ccc(Br)cc3[C@@H]2N2C(=O)CN(C)C(=O)[C@@]12C
O=[N+]([O-])c1cccc(C=NN=Cc2ccccc2O)c1
O=C(Nc1ccc2ccccc2c1[N+](=O)[O-])c1ccccc1
COc1ccc(NS(=O)(=O)c2ccc(N3CCOCC3)c(NC(=O)/C=C/C(=O)O)c2)cc1
Cc1nc2ccc(N)nc2nc1C
CCOC(=O)C(CO)NC(=O)C1(NC(C)=O)CCCC1 (stereo not drawn) (Ac-[Ac5c]-[ξS]-OEt)
COc1ccc(N=C2C=CC(=O)O2)cc1
C/C(=N\Nc1ccc(Cl)nn1)c1ccccc1O
O=C(NNC(=O)c1ccc2ccccc2c1)c1ccc(Cl)cc1
COC(=O)Cc1nc2c(N)nc(N)nc2[nH]c1=O
CC(C)OC(=O)c1ccc(NCc2cc(O)ccc2O)cc1Cl
Cc1cc([N+](=O)[O-])c(=O)[nH]c1C
O=C(O)c1ccc(NN=CC2=C(N3CCOCC3)/C(=C/c3ccccc3)CC2)cc1
CCN1C[C@@H]2[C@@H]3C(=O)N(C)C(=O)[C@@H]3[C@](C)(C1=O)N2C(=O)c1ccccc1
COc1ccc(Br)cc1/C=N/Nc1ccc(S(=O)(=O)Nc2ccccc2C(=O)O)cc1[N+](=O)[O-]
O=C(Nc1c[nH]c(=O)[nH]c1=O)OCc1ccccc1
O=C(Nc1ccn(CCCNCc2ccc3[nH]ccc3c2)c(=O)n1)OCc1ccccc1
CCCCNCCS(=O)(=O)NCc1ccccc1
COc1ccc2nc(N3C(=O)C(O)=C(C(=O)c4ccco4)C3c3ccco3)sc2c1 (stereo not drawn)
COc1ccc(C(CNC(=O)c2cccc(S(=O)(=O)Nc3ccc(Br)cc3)c2)N(C)C)cc1 (stereo not drawn)
CCCCC(=O)NC(c1ccc(OC)c(OC)c1)c1ccc2cccnc2c1O (stereo not drawn)
O=c1[nH]c(=S)[nH]c(O)c1/C=C1\C=Nc2ccccc21
